# From PubChem BioAssay
# The list is not random: actives were taken first. Their share in the collection is about 0.9%.
# A647 autofl: compound fluoresces in the A647 spectral region; 59,000 tested, under 10 active; max dye-equivalent concentration, M; AID 592; Compound fluorescence, A647 channel (570/671 nm), Tris buffer
#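 Compounds pinned into 100 mM Tris pH 8.0, 15 min at room temperature, then read with 570 nm excitation/671 nm emission filters. Fluorescence normalized to an on-plate six-point Alexa 647 standard curve, giving dye-equivalent concentration per compound concentration.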
# A488 fluor: compound autofluorescence in A488 spectral region; max dye equivalency, M; 59,000 compounds, 0.1% hits; AID 591; compound autofluorescence, A488 spectral region, dye equivalency; Compound Type: qHTS ECL - MLSMR
#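 Readout is A488 dye-equivalent concentration, calibrated by a per-plate six-point Alexa 488 series. Compounds in 100 mM Tris buffer pH 8.0 were incubated 15 min at room temperature. Plates were imaged using 480 nm excitation/540 nm emission filters.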
# Rhodamine fluor: rhodamine region autofluorescence; Rhodamine-region fluorescence, 547/598 nm, Tris buffer; hits give high values; AID 594; 59,000 compounds, 0.05% hits; max dye-equivalent concentration, M; in the data active = max dye-equivalent concentration above about 11 nM; inconclusive = between about 1.1 nM and that limit
#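 qHTS spectral profiling of compounds without any target or enzyme present, in pH 8.0 Tris buffer; plates were read after a 15-minute room-temperature incubation using the rhodamine-region filter set.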
# Fluorescein fluor: compound fluoresces in the fluorescein spectral region; Compound autofluorescence, 480/540 nm, fluorescein-equivalent; hits give high values; max fluorescein-equivalent concentration, M; 59,000 compounds, 0.91% hits; in the data active = max fluorescein-equivalent concentration above about 10 nM; inconclusive = between about 1.1 nM and that limit
#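 Autofluorescence profiling; 100 mM Tris, pH 8.0; incubation 15 min at RT; ex/em 480/540 nm; result as fluorescein-equivalent concentration.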
# Texas Red fluor: compound fluoresces in the Texas Red spectral region. 59,000 compounds, 0.06% hits. Compound fluorescence, Texas Red channel, 547/618 nm; hits give high values. max dye-equivalent concentration, M; in the data active = max dye-equivalent concentration above about 10 nM; inconclusive = between about 1.1 nM and that limit
#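 Pin-transferred compounds and Texas Red standards go into 100 mM Tris buffer, pH 8.0. After 15 min at room temperature, plates are imaged with 547/618 nm filters. Each value is a dye-equivalent concentration derived from the per-plate dye curve.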
# Resorufin autofl: compounds fluorescent in resorufin spectral region; Compound fluorescence, resorufin region 547/598 nm, buffer; hits give high values; max dye-equivalent concentration, M; 59,000 compounds, 0.04% hits
#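 Intrinsic fluorescence profiled in the resorufin window (ex 547 nm, em 598 nm) after 15 min at room temperature in pH 8.0 Tris buffer (100 mM); responses normalized against a six-point resorufin standard series as dye-equivalent concentration.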
# Hits are given with their value; . = inactive; ? = inconclusive; ! = a repeat was not active. Unless noted, no rule for the calls is given here.
SMILES,A647 autofl,A488 fluor,Rhodamine fluor,Fluorescein fluor,Texas Red fluor,Resorufin autofl
CN(C)C=Nc1nonc1-c1ncn[nH]1,.,.,.,.,.,.
N#Cc1c(C(F)(F)F)cc(-c2ccccc2)nc1SCc1nc(N)nc(N2CCOCC2)n1,.,.,.,1.6e-08M,.,.
CCN(CC)c1ccc(C=N/C(C#N)=C(\N)C#N)cc1,.,2.56e-08M,?,5.03e-07M,?,.
COc1ccc(NC(=O)/C=C\c2ccc(Cl)cc2)cc1,.,.,.,?,?,.
Cc1ccc(C2C(C(=O)c3cc4ccccc4o3)=C(O)C(=O)N2CCN2CCOCC2)o1 (stereo not given),.,.,.,?,.,.
COc1c2ccoc2cc2oc(=O)ccc12,.,.,.,.,.,.
Cc1ccc(S(=O)(=O)c2cc3c(=O)n4ccccc4nc3n(Cc3ccco3)c2=N)cc1,.,.,.,1.46e-08M,?,.
CSc1c(C#N)c(N)c(C#N)c2c1COC(C)(C)C2,.,.,.,?,.,.
Cc1cccn2c(=O)c3cc(C#N)c(=NC(=O)c4ccc5c(c4)OCO5)n(CC(C)C)c3nc12,.,.,.,.,.,.
COc1ccc(C)cc1S(=O)(=O)N1CCN(c2cccc(C(F)(F)F)c2)CC1,.,.,.,?,.,.
O=C(O)CCc1c2ccc(=O)c(O)c-2oc2c(O)c(O)ccc12,.,.,.,1.1e-08M,.,.
c1ccc(-n2nnnc2-n2cnc3ccccc32)cc1,.,.,.,?,.,.
Cc1cc(C)c(S(=O)(=O)N(CC(=O)N2CCOCC2)C2CCCCC2)c(C)c1,.,.,.,.,.,.
Cc1cc(NC(=O)COC(=O)CSCc2ccc(Cl)c(Cl)c2)no1,.,.,.,?,.,.
COc1ccc(C2C=C(c3ccc(C)cc3)Nc3ncnn32)cc1 (stereo not given),.,.,.,1.1e-08M,.,.
NC(=O)N1c2ccccc2C=Cc2ccccc21,.,.,.,?,.,.
CN1/C(=C\C(=O)COC(=O)Cn2nnc(-c3ccccc3)n2)C(C)(C)c2ccccc21,.,.,?,?,2.21e-08M,?
O=c1oc2c(CN3CCCCC3)c(O)ccc2cc1-c1nc2ccccc2[nH]1,.,1.4e-07M,.,2.83e-06M,.,.
CCOC(=O)C1=C(CSc2nc3c(cc2C#N)CN(C)CC3)OC(N)=C(C#N)C1c1ccccc1 (stereo not given),.,.,.,3.37e-08M,.,.
O=C(Nc1ccccc1)N1CC=C(c2ccc(F)cc2)CC1,.,.,.,?,.,.
COc1ccc(-c2nc3cnc(OC)nc3n(C)c2=O)cc1,.,.,.,.,.,.
CCOCCc1nnc(NC(=O)CSc2ccccc2)s1,.,.,.,.,.,.
CN(C)C=Nc1c(Br)cc(Br)c2nonc12,.,?,?,3.91e-08M,?,?
C=CCn1c(=O)/c(=C/c2cc(OC)c(OC)c(OC)c2)s/c1=C(/C#N)c1nc2ccccc2n1C,.,1.45e-08M,.,2.78e-07M,.,.
N#Cc1c(N)sc(=S)c2c1CCCC2,.,?,.,6.77e-08M,?,.
SMILES,A647 autofl,A488 fluor,Rhodamine fluor,Fluorescein fluor,Texas Red fluor,Resorufin autofl
CC(C)Cc1[nH]c(=O)c(C#N)c2c1CCCC2,.,.,.,.,.,.
N#CC1=C(N)C(C#N)(C#N)C(c2ccc[nH]2)C2CCCC=C12 (stereo not given),.,.,.,1.3e-08M,.,.
Cc1ccc(N2C(=O)c3cccc4c(N5CCN(C)CC5)ccc(c34)C2=O)c2cccnc12,.,?,.,2.58e-08M,.,.
O=C1CCCc2c1cc(C(=O)Nc1ccc(Cl)cn1)c(=O)n2-c1ccccc1,.,.,.,.,.,.
COc1ccc(-c2ccc(NCCC3=CCCCC3)nn2)cc1OC,.,.,.,?,.,.
CCCCn1cc(SCC(=O)O)c2ccccc21,.,.,.,.,.,.
CCN(CC)CCC[C@H](C)Nc1c2ccc(Cl)cc2nc2ccc(OC)cc12,.,?,.,9e-08M,.,.
NC(=O)N1c2ccccc2CC(=O)c2ccccc21,.,?,.,3.3e-08M,.,.
CCOc1cccc(C2C(C(=O)c3ccc(C)o3)=C(O)C(=O)N2c2nccs2)c1 (stereo not given),.,?,.,4.33e-08M,.,.
Cc1ccc(N2C(=O)[C@@H]3[C@H](C2=O)C2CCCN2[C@@H]3C(=O)c2ccccc2)cc1 (stereo not given in full),.,.,.,?,.,.
CC1=CC(=C(C#N)c2nc3ccccc3s2)C=C(C)N1Cc1ccco1,.,?,.,1.94e-07M,.,.
O=C(CCS(=O)(=O)c1cccc2nsnc12)N1CC(=O)N(CCc2ccccc2)C(=O)C1,.,.,.,?,.,.
Nc1nnc(SCCOc2ccc(Br)cc2)s1,.,.,.,?,.,.
Cc1ccc(C(C)C)c(OCC(O)CN2CCOCC2)c1 (stereo not given),.,.,.,?,.,.
c1ccc2[nH]c(CN3CCCCCC3)nc2c1,.,.,.,?,.,.
O=C(CCN1C(=O)C2CC=C(Cl)CC2C1=O)N1CCCCC1 (stereo not given),.,?,.,2.93e-08M,.,.
CC(C)C(=O)N(Cc1ccc2c(c1)OCO2)Cc1ccccn1,.,.,.,.,.,.
O=C(O)[C@@H]1[C@@H]2C[C@H]3c4[nH]c5ccccc5c4CCN3C[C@@H]2CC[C@@H]1O,.,.,.,1.7e-08M!,.,.
COc1ccc2nc(N3CCC(C)CC3)c(C#N)cc2c1,.,.,.,?,.,.
O=C(CCCN1C(=O)c2ccccc2C1=O)N1CCC(c2ccccc2)C1 (stereo not given),.,.,.,?,.,.
COc1ccc2c(OC)c3ccoc3nc2c1OC,.,.,.,1.05e-08M!,?,.
CC(=O)c1sc2nc(-c3cccs3)cc(C(F)(F)F)c2c1N,.,?,.,7.16e-08M,.,.
O=C(NCc1ccco1)c1cccnc1-c1nc2ccccc2s1,.,?,.,3.5e-08M,.,.
COc1ccc2nc(N3CCC(O)CC3)c(C#N)cc2c1,.,.,.,2.31e-08M,.,.
CC(C)(C)c1cc(/C=C(\C#N)C(N)=S)cc(C(C)(C)C)c1O,.,.,.,2.76e-08M,.,.
CCNc1ncc2nc(-c3cccs3)c(=O)n(CCC#N)c2n1,.,.,.,1.4e-08M,.,.
O=C1C2CC=C(Cl)CC2C(=O)N1CCc1ccccc1 (stereo not given),.,.,.,2.03e-08M,.,.
N=c1c(C(=O)NCc2ccc3c(c2)OCO3)cc2c(=O)n3ccccc3nc2n1Cc1cccnc1,.,.,.,?,.,.
CCOC(=O)COn1c(=O)c(-c2cccs2)[n+]([O-])c2ccccc21,.,.,.,1.29e-08M,.,.
O=C1O[C@H](CN2CCOCC2)CN1/N=C\c1ccc([N+](=O)[O-])o1,.,.,.,?,.,.
